High-throughput results (PubChem)
aSyn 5UTR act: Activators via SNCA 5'UTR binding, MLPCN. alpha-synuclein 5'UTR reporter, activators screen. activity score, % (tested at 7.5 µM), hits read low. hit rate 7.1% among 300,000. AID 1814; in the data active means activity score below about -60%
Numbers without * were called inactive. The full list was thinned out, with hits kept by preference.

SMILES	aSyn 5UTR act
COc1ccc(C(=O)/C(=C/N(C)C)S(=O)(=O)c2ccccc2)cc1	-160.5*
COc1ccc(-c2noc(Cc3cccs3)n2)cc1	-188.5*
CCC(=O)NC(=S)Nc1ccc2oc(-c3ccc(OC)cc3)nc2c1	-168.6*
CC(C)(C)C(=O)Cn1ncc(N2CCCC2)c(Br)c1=O	-71.5*
CS(=O)(=O)c1ccc2nc(NC(=O)c3ccccc3Br)sc2c1	-103.8*
C=C(C)C1CC=C(C)/C(=N/NC(=O)c2ccoc2C)C1 (stereo not given)	-149.6*
Cc1no[n+]([O-])c1COc1ccccc1/C=N/n1nnnc1N	-99.3*
N#C/C(=C\C=C\c1ccccc1[N+](=O)[O-])C(=O)NC1CCCCC1	-131.6*
Cc1cc(CN2CCCC(C(=O)Nc3ccc(-c4nc5ccccc5[nH]4)cc3)C2)n[nH]1 (stereo not given)	-120.8*
COc1ccc2c(c1)[nH]c1c(=O)n(CCC3=CCCCC3)cnc12	-99.3*
Cc1ccc(NC(=O)c2cccc3ccccc23)cc1	-90.8*
Cc1ccnc(NC(=O)c2cc3ccccc3o2)c1	97.0
Cc1ccccc1NC(=O)Nc1ccc2c(c1)CCC2	-140.9*
COc1cccc(CNc2ccc(F)c(Cl)c2)c1O	-183.8*
COc1ccnc(N2CCN(c3ccccc3)CC2)c1C#N	-80.4*
Oc1ccccc1N1CCN(c2ccc3ccccc3n2)CC1	-137.9*
Cn1cccc1-c1nc2ccc(NC(=O)c3ccccc3)cc2[nH]1	-124.5*
Cc1ccc(C(=O)NCCSC(C)(C)C)cc1[N+](=O)[O-]	-118.9*
CC(C)NC(=O)c1ccc(-c2ccccc2C(F)(F)F)o1	-130.7*
COc1cc(N2Cc3ccccc3C2)ccc1C=O	-150.9*
COc1ccc(NC(=O)OC(C)C)cc1	-69.5*
COc1ccc(-c2ccc(-c3nnn(CC(=O)N4CCOCC4)n3)cc2)cc1	-166.1*
CN(C)c1ccc(/C=N/NC(=O)c2ccc3c(c2)OCO3)cc1	-103.6*
COc1ccc2oc(=O)c(C(=O)NC3CCCCCC3)cc2c1	-173.6*
C=CCN(CC=C)CCOc1ccc(OC(C)C)cc1	-63.3*
SMILES	aSyn 5UTR act
Cc1ccc(CC(=O)Nc2cccc(C)n2)cc1	-171.9*
CCCCOC(=O)Nc1nc2ccc(OC)cc2s1	-102.9*
Cc1c(N)ccc(-n2nc3ccccc3n2)c1C	-64.6*
O=C(CSCC(=O)N1CCCc2ccccc21)Nc1nc(-c2ccccc2)cs1	-100.5*
COC(=O)N1N=C(c2ccc(Br)cc2)CC1(O)C(F)(F)F (stereo not given)	-125.7*
Cc1csc(NC(=O)c2sc3nc(-c4cccs4)ccc3c2N)n1	-227.6*
CC1(C)C2C/C(=N\O)C(C)(/[N+]([O-])=C/c3cccc([N+](=O)[O-])c3)CC21 (stereo not given)	-62.4*
COc1cc(NC(=O)c2cc3sccc3n2C)cc(OC)c1	-232.3*
CC(=O)Nc1cc(-c2ccc(F)cc2)[nH]n1	-76.9*
O=C(Nc1ccc(CN2CCOCC2)cc1)c1ccco1	-68.8*
CC(=O)Nc1ccc(N/C=C/C(=O)c2ccc(C)cc2)cc1	-74.0*
Oc1ccccc1NCC(O)Cn1ccc2ccccc21 (stereo not given)	-112.5*
Cc1ccc(OCc2ccc(C(=O)N3CCOCC3)cc2)cc1C	-65.5*
Cc1ccc(/C=C2\Sc3ccccc3C2=O)s1	-103.8*
FC(F)Oc1ccc(NC(=S)NC2CCCCCCC2)cc1	-93.1*
COc1ccc(OC)c(C(=O)Cn2nnc(-c3ccc(N4CCOCC4)cc3)n2)c1	-135.0*
CC(C)OC(=O)/C(=C\c1ccc2c(c1)c1ccccc1n2C)NC(=O)c1ccccc1	-112.8*
CSc1ccccc1-c1nnc(-c2ccc(C)cc2)o1	-105.8*
CN(C(=O)COc1ccccc1C(=O)NCCc1ccccc1)c1ccccc1	-98.1*
O=C(Nc1ccc2c(c1)CCC2)Nc1ccc(F)cc1F	-129.0*
CC1SCC(=NOCc2ccccc2)CS1 (stereo not given)	-88.5*
Cc1c(OCC(=O)C(C)(C)C)ccc2c3c(c(=O)oc12)CCCC3	-97.1*
CC(C)c1ccc(NC(=O)c2cccc(Br)c2)cc1	-174.5*
CC(C)c1ccc(NC(=O)c2snc3ccc(Cl)cc23)cc1	-369.5*
Cc1cccc(CSc2cccc3cccnc23)c1	-102.6*
SMILES	aSyn 5UTR act
CCN1/C(=C\C=C2\C(=O)N(C)C(=S)N2C)Sc2ccccc21	-81.2*
COc1ccc2cc(/C(C)=N/NC(=O)C3CC3)ccc2c1	-134.6*
Clc1nc(CN2CCCCC2)nc2sc3c(c12)CCCC3	-67.7*
CCn1c(=N)n(CC(=O)c2cccc([N+](=O)[O-])c2)c2ccccc21	-82.6*
COc1ccc(NC(=O)c2cc(-c3cc(C)ccc3O)n[nH]2)cc1Cl	-72.5*
Oc1ccc(/C=N/Nc2ccc3ccccc3c2)c(O)c1	-134.5*
COc1ccc(-c2cc(-c3ccc(C)cc3)n[nH]2)c(O)c1	-143.7*
COCCCN(C(C)=O)c1nc(-c2ccc(OC)cc2)cs1	-104.9*
O=C(CSCc1ccccc1)N=Nc1c(O)[nH]c2ccccc12	-79.0*
Fc1cccc(/C=N/Nc2ccccn2)c1	-276.9*
O=C(Nc1ccc(F)cc1)c1csc(Cc2ccccc2)n1	-110.1*
CN(C)c1ccc(NC(=O)c2ccc(Cn3cc([N+](=O)[O-])cn3)cc2)cc1	-72.9*
CCC(=O)NC(=S)Nc1ccc(N2CCOCC2)cc1	-81.8*
O=C(Nc1nc2ccccc2[nH]1)c1ccc(Cl)c([N+](=O)[O-])c1	-109.2*
O=C(Nc1ccc(NC(=O)c2ccco2)c(Cl)c1)c1ccc2c(c1)OCCO2	-76.1*
O=C(NC1CCCC1)c1ccc(CSCc2ccccc2F)o1	-62.6*
Fc1cccc(/C=N/Nc2nccnc2Cl)c1	-105.7*
O=C(CSc1nnc(-c2ccco2)o1)c1ccc[nH]1	-158.0*
CCOc1ccc(/C=N/Nc2nc(C)cs2)c(O)c1	-259.6*
CN(C(=O)c1ccco1)c1nc(-c2ccc(F)cc2)cs1	-146.2*
Brc1ccc(COc2cccc3cccnc23)cc1	-81.2*
CCNc1oc(-c2cccc3ccccc23)nc1C#N	-88.1*
O=C(OCc1ccccc1)c1cccc(-c2nnc(-c3ccccc3)o2)c1	-68.7*
NC(=O)c1ccccc1NC(=O)COc1ccc(Cl)cc1	-100.9*
CCc1ccc(NC(=O)Nc2ccsc2C(=O)OC)cc1	-65.4*
SMILES	aSyn 5UTR act
Cn1c(/C=C/c2ccc(Br)cc2)nc2ccccc2c1=O	-170.5*
Cc1cc(C)c(NC(=O)CC(=O)c2ccccc2)c(Cl)c1	-92.9*
Cc1cccc(NC(=O)c2ccc(Cl)c(S(=O)(=O)N3CCCCC3)c2)n1	-79.3*
COCCCNc1oc(-c2ccccc2F)nc1C#N	-84.3*
CN(C)CCCNC(=S)NCC(c1ccc(Cl)cc1Cl)c1c[nH]c2ccccc12 (stereo not given)	110.6
COc1ccc(NC(=O)c2cc(F)c(F)cc2Cl)cc1Cl	-92.9*
CC(C)=CC(=O)Nc1ccc(Br)cc1	-191.4*
CCCCCN=C(N)N/N=C/c1c[nH]c2ccc(OC)cc12	108.3
CCOc1cc(CNc2ccc3c(c2)OCCO3)cc(Br)c1OCC	97.4
O=c1c2[nH]c3ccc(F)cc3c2ncn1C1CCCCC1	-82.2*
Cc1ccc(NC(=O)CC2SCCNC2=O)cc1Cl (stereo not given)	-142.8*
Cc1ccc(Cl)c(OCC(=O)Nc2sc(C)c(C)c2C#N)c1	-67.6*
CCSc1nnc(-c2c[nH]c3ccccc23)o1	-103.9*
CCNC(=O)O/N=C(\C)c1sc(-c2ccc(Cl)cc2)nc1C	-76.7*
